We go through 7 compounds from PubChem BioAssay.

Experiment [1] in a line: optical density shifts of acrAB sulA E. coli – strain DRC41, OD650, 48 h, E. coli filamentation inducer project, primary screen (AID 1152).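 Further: E. coli MC1000 strain DRC41 lacking acrAB efflux pump and sulA.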 The following applies: higher = more signal, called active from +8 up or from −8 down.
A short description of experiment [2]: probe aLefty1 binding on compound microarray – biochemical, small-molecule microarray, 635/667 nm fluorescence, primary screen (AID 1153).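 Further: score merges spot fluorescence with signal-to-noise ratio from the scanned slide images.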 To be noted: higher = more signal.
A short description of experiment [3]: plasmodial surface anion channel blockers, osmotic lysis – cell-based, P. falciparum Indochina, OD700, 1 h, primary screen (AID 1154). To be noted: P. falciparum Indochina infected RBC osmotic lysis, higher = more signal, called active from +8 up or from −8 down.
Experiment [4] is described as follows: plasmodial surface anion channel blockers, osmotic lysis – cell-based, P. falciparum Indochina, OD700, 2 h, primary screen (AID 1155).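 Further: lysis reports solute entry through the parasite surface anion channel PSAC.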 The following applies: P. falciparum Indochina infected erythrocytes, higher = more signal, called active from +8 up or from −8 down.
A short description of experiment [5]: changes in parasitized red cell lysis, either direction – P. falciparum Indochina, OD700, 3 h, PSAC antagonist project, primary screen (AID 1156). To be noted: P. falciparum-infected erythrocytes, osmotic lysis, higher = more signal, called active from +8 up or from −8 down.
A short description of experiment [6]: plasmodial surface anion channel blockers, osmotic lysis – cell-based, P. falciparum Indochina, OD700, 18 h, primary screen (AID 1157). The following applies: P. falciparum Indochina infected erythrocytes, osmotic lysis OD700, 18 h; higher = more signal, called active from +8 up or from −8 down.
Experiment [7] can be described thus: S6 kinase pathway phospho-S6 level changes – cell-based, A549, cytoblot, luminescence, serum-stimulated, primary screen (AID 1158).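 Further: serum-stimulated A549 lung adenocarcinoma cells; signal is phosphorylated S6 detected by cytoblot immunostaining with HRP secondary.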 The following applies: 5 h, higher = more signal.
For experiment [8], the target named is NADPH oxidase 2 (Homo sapiens) (UniProt P04839). Put plainly: compounds shifting NOX2 Amplex Red fluorescence – cell-based, HEK293-NOX2, PMA-stimulated, NOX inhibitor project, primary screen (AID 1159). Further: test concentration not given here. The following applies: 45 min, higher = more signal, called active from +8 up or from −8 down.
NADPH oxidase 2 (Homo sapiens), sequence (P04839 whole entry, looked up): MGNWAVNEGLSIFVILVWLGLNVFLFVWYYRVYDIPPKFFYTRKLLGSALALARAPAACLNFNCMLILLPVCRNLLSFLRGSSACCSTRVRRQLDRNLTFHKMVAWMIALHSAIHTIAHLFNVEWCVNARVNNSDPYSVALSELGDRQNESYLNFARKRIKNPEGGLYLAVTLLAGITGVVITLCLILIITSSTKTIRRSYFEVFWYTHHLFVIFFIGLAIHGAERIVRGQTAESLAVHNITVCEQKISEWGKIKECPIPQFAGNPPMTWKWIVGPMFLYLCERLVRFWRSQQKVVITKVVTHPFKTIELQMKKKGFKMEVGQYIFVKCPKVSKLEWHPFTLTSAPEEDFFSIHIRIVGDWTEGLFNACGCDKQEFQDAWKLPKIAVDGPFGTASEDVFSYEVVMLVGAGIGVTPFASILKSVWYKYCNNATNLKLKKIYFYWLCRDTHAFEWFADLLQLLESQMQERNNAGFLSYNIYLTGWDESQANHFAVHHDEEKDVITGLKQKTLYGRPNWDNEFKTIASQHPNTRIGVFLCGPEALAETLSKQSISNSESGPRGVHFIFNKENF
For experiment [9], the target named is NADPH oxidase 4 (Homo sapiens) (UniProt Q9NPH5). Put plainly: compounds shifting NOX4 Amplex Red fluorescence – cell-based, HEK293-NOX4, tetracycline-induced, NOX inhibitor project, primary screen (AID 1160). To be noted: HEK293-NOX4, Amplex Red H2O2 fluorescence, 45 min; higher = more signal, called active from +8 up or from −8 down.
NADPH oxidase 4 (Homo sapiens), sequence (Q9NPH5 whole entry, looked up): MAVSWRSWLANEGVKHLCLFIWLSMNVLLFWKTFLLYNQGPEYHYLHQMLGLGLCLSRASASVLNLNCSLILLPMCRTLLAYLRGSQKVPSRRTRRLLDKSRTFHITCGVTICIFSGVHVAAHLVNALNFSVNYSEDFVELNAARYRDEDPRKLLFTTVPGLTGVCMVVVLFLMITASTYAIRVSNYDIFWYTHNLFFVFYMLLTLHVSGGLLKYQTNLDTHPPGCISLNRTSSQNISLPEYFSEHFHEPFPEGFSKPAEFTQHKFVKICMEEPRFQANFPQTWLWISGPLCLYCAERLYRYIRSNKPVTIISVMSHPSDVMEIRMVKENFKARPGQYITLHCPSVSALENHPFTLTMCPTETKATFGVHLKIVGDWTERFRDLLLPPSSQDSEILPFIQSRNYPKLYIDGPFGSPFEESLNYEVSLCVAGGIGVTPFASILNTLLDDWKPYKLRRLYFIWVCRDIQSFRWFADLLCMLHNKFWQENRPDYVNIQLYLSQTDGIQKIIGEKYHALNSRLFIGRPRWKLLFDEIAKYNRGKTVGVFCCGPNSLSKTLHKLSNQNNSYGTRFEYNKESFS
The target in experiment [10] is NADPH oxidase 5 (Homo sapiens) (UniProt Q96PH1). The experiment is described as follows: compounds shifting NOX5 Amplex Red fluorescence – cell-based, HEK293-NOX5, NOX inhibitor project, primary screen (AID 1161). To be noted: HEK293-NOX5, ionomycin, 45 min, higher = more signal.
NADPH oxidase 5 (Homo sapiens), sequence (Q96PH1 whole entry, looked up): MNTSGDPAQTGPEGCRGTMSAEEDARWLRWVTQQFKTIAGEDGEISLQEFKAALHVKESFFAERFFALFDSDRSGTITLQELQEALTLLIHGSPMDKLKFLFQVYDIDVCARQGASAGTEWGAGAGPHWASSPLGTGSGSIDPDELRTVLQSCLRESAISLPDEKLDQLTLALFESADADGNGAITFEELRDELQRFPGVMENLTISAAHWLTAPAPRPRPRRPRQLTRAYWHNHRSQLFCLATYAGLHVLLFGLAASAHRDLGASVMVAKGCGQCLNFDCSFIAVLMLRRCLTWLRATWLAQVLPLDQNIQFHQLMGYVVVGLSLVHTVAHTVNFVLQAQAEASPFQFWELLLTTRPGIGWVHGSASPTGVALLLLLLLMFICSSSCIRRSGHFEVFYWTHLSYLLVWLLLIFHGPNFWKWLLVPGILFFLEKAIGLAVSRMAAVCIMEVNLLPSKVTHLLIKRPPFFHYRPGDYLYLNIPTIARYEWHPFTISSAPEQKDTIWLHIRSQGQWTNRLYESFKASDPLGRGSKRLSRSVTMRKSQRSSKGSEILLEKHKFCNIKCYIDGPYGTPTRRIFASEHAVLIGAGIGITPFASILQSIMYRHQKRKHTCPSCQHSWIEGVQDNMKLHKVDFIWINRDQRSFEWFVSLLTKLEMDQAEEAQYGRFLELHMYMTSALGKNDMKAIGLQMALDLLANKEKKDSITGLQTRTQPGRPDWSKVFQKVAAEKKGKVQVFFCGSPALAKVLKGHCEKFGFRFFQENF
Experiment [11] in a line: compound effects on lung adenocarcinoma cell viability – A549, calcein-AM fluorescence, 48 h, basal, profiling panel (AID 1162). Further: test concentration not given here. To be noted: higher = more signal.
Experiment [12] in a line: compound effects on differentiated 3T3-L1 adipocyte viability – cell-based, 3T3-L1 adipocytes, calcein-AM fluorescence, 48 h, basal, profiling panel (AID 1163). Further: test concentration not given here. To be noted: 3T3-L1 adipocytes viability, higher = more signal.
Experiment [13] can be described thus: compound effects on hepatocellular carcinoma cell viability – HepG2, calcein-AM fluorescence, 48 h, basal, profiling panel (AID 1164). Further: test concentration not given here. To be noted: higher = more signal.
Experiment [14] is described as follows: compound effects on multiple myeloma cell viability – MM1S, calcein-AM fluorescence, 48 h, basal, profiling panel (AID 1165).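 Further: viability of MM1S multiple myeloma cells under basal unstimulated conditions; test concentration not given here.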 To be noted: higher = more signal.
Experiment [15] is described as follows: calcein-AM signal in unstimulated myeloma cells – cell-based, calcein-AM fluorescence, 48 h, PK04 Diversity Set, profiling panel (AID 1166).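 Further: cells grown under basal conditions without added stimulus; test concentration not given here.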 To be noted: RPMI8226 myeloma viability, higher = more signal.
Experiment [16] is described as follows: JC-1 mitochondrial signal, unstimulated HepG2 cells – cell-based, JC-1 fluorescence, 24 h, 100 nL compound, profiling panel (AID 1167). Further: test concentration not given here. The following applies: HepG2 mitochondrial potential, higher = more signal.
Experiment [17] is described as follows: JC-1 mitochondrial signal, unstimulated adipocytes – cell-based, JC-1 fluorescence, 3T3-L1 adipocytes, 24 h, 100 nL compound, profiling panel (AID 1168). Further: test concentration not given here. The following applies: JC-1 mitochondrial fluorescence, higher = more signal, called active from +8 up or from −8 down.
A short description of experiment [18]: JC-1 mitochondrial signal, unstimulated myeloma cells – cell-based, JC-1 fluorescence, RPMI8226, 24 h, 100 nL compound, profiling panel (AID 1169). Further: test concentration not given here. The following applies: JC-1 mitochondrial potential fluorescence, higher = more signal.
Experiment [19] in a line: JC-1 mitochondrial signal, unstimulated MM1S myeloma – cell-based, JC-1 fluorescence, 24 h, 100 nL compound, profiling panel (AID 1170). Further: test concentration not given here. The following applies: MM1S mitochondrial potential, higher = more signal.
Experiment [20] is described as follows: resazurin metabolic signal in A549 cells – cell-based, resazurin fluorescence, 24 h, PK04 Diversity Set, profiling panel (AID 1171). Further: test concentration not given here. The following applies: A549 viability, higher = more signal, called active from +8 up or from −8 down.

The source made the active and inactive calls.

Turning to `CC(C)(C)OC(=O)CC[C@@]1(C(=O)O)N=C(c2ccc(OCCCO)cc2)O[C@@H]1c1ccccc1`, the z-score is 0.0442 (inactive) in experiment [1]; 6.52 (inactive) in [3]; 0.0947 (inactive) in experiment [4]; -0.819 (inactive) in experiment [5]; 0.0734 (inactive) in experiment [6]; -0.407 in experiment [7]. For the same compound, the z-score in experiment [8] was 0.104 (inactive); in experiment [9], 1.27 (inactive); in experiment [10] it was 0.548; in experiment [11], -0.662; in experiment [12], -0.982; in [13], -0.289. Further, the z-score in [14] was -0.764; in experiment [15], 0.335; in experiment [16], -0.602; in [17], -0.445 (inactive); in experiment [18], 0.855; in experiment [19], -0.939. Moreover, in [20], the z-score was 0.477 (inactive). For the same compound, the composite z-score in experiment [2] came out at 0.284.
As for `C=C1C2CC3C(=C4C(CO[C@@H]4[C@H]4CCCN4S(=O)(=O)c4ccccc4[N+](=O)[O-])C4C(=O)N(C)C(=O)C34)CC2C(=O)N1C` (stereo not given in full), the z-score in experiment [1] is -0.523 (inactive); in [3] it was 4.07 (inactive); in [4] it was 0.0975 (inactive); in [5], -0.513 (inactive); in experiment [6], -0.0387 (inactive); in experiment [7], 0.0973. Further, the z-score in experiment [8] is 0.228 (inactive); in experiment [9], 0.569 (inactive); in [10] it was 0.751; in [11], -0.704; in experiment [12] it was 0.332; in [13], -0.0708. Further, the z-score was -3.31 in experiment [14]; -1.28 in experiment [15]; -1.83 in experiment [16]; -0.543 (inactive) in [17]; 0.485 in experiment [18]; -0.347 in experiment [19]. Also, the z-score in experiment [20] was -0.123 (inactive). Moreover, the composite z-score in [2] is -0.147.
With `COCC(=C=CC[C@H](O)c1cccc(OCCO)c1)C[C@H](O)c1ccccn1`, the z-score in experiment [1] is 0.941 (inactive); in experiment [3] it was 8.86 (active); in [4] it was 1.16 (inactive); in [5] it was 1.49 (inactive); in experiment [6], 0.674 (inactive); in experiment [7], 0.789. The z-score in experiment [8] is -0.142 (inactive); in [9], 0.154 (inactive); in experiment [10], -0.772; in experiment [11], 1.39; in experiment [12], 0.101; in [13], 1.25. For the same compound, the z-score in [14] was 0.0467; in [15], 0.461; in experiment [16], 0.843; in experiment [17], 1.49 (inactive); in experiment [18], 0.237; in [19] it was -0.664. In experiment [20], the z-score is 1.22 (inactive). The same compound displayed a composite z-score in experiment [2] of -0.198.
As for `COCCOC(=O)N1C(=O)[C@@]2(c3cc(C#CCNC(N)=O)ccc31)[C@H](C(=O)N1CCCCCCC1)[C@H]1C(=O)O[C@H](c3ccccc3)[C@H](c3ccccc3)N1[C@@H]2c1ccc(O)cc1`, the z-score was -0.455 (inactive) in experiment [1]; -0.0508 (inactive) in experiment [3]; -0.164 (inactive) in experiment [4]; -0.271 (inactive) in [5]; 0.0404 (inactive) in [6]; 0.0746 in experiment [7]. The z-score in experiment [8] was 2.56 (inactive); in experiment [9] it was 0.475 (inactive); in experiment [10], 1.73; in [11], 0.614; in experiment [12] it was -0.369; in experiment [13], -0.395. For the same compound, the z-score in experiment [14] was -0.787; in experiment [15] it was 0.337; in experiment [16], -2.08; in [17], -0.379 (inactive); in experiment [18], -0.216; in [19], 0.444. Besides, the z-score in experiment [20] was -0.171 (inactive). Further, in experiment [2], the composite z-score was -0.0945.
Turning to `CON(C)C(=O)C=C1C[C@@H](c2cccc(Cl)c2)O[C@@H](c2cccc(Cl)c2)O1`, the z-score in experiment [1] is -0.511 (inactive); in experiment [3], 9.13 (active); in experiment [4], 2.17 (inactive); in [5] it was -1.24 (inactive); in experiment [6], 1.47 (inactive); in experiment [7], 0.178. The z-score in experiment [8] is -0.0563 (inactive); in experiment [9], -0.986 (inactive); in [10], 0.0304; in experiment [11], -1.5; in experiment [12] it was 0.559; in [13], -2.18. Moreover, the z-score is -2.44 in experiment [14]; -4.18 in [15]; 3.67 in experiment [16]; 0.748 (inactive) in experiment [17]; -1.09 in experiment [18]; -1.16 in experiment [19]. In experiment [20], the z-score was 2.23 (inactive). In experiment [2], this compound showed a composite z-score of -0.0035.
Take `CN(C)C(=O)[C@@]1(Cc2ccccc2N=[N+]=[N-])COC(c2ccc(OCCCO)cc2)=N1`: the z-score is 1.92 (inactive) in [1]; 26.3 (active) in experiment [3]; 6.99 (inactive) in experiment [4]; 3.43 (inactive) in [5]; 1.23 (inactive) in [6]; 0.685 in experiment [7]. In addition, the z-score is -1.99 (inactive) in [8]; -0.103 (inactive) in experiment [9]; -1.82 in experiment [10]; 1.69 in [11]; -0.541 in [12]; 1.32 in experiment [13]. For the same compound, the z-score in experiment [14] is -0.257; in [15], 0.192; in [16], 1.4; in experiment [17], 0.0922 (inactive); in experiment [18] it was -0.934; in [19], -1.23. Besides, in [20], the z-score was 0.325 (inactive). For the same compound, the composite z-score in experiment [2] was -0.781.
`COC(=O)[C@@]1(Cc2ccccc2)[C@H]2c3cc(C(=O)N4CCCC4)n(C[C@H](O)CO)c3C[C@H]2CN1C(=O)c1ccccc1`: the z-score in [1] was -1.22 (inactive); in experiment [3], 0.975 (inactive); in [4], 0.192 (inactive); in experiment [5] it was 0.218 (inactive); in [6], 0.592 (inactive); in experiment [7], -0.26. The z-score is 0.223 (inactive) in experiment [8]; -0.303 (inactive) in experiment [9]; -1.45 in [10]; -1.11 in [11]; -0.154 in experiment [12]; 0.0709 in [13]. In addition, the z-score in experiment [14] is 0.37; in [15] it was 0.302; in [16] it was 0.438; in experiment [17] it was -0.128 (inactive); in [18], -0.0296; in [19], -0.3. In experiment [20], the z-score is -0.63 (inactive). This compound had a composite z-score in experiment [2] of -0.165.
